For 17 compounds, plasma membrane CFTR intensity and total CFTR intensity results are on record in PubChem BioAssay AID1224864 (Chung Lab, Department of Pediatrics, Emory University, 2016).

Out of some 2,000 compounds screened, about 20 (1%) were called active. How the calls were made is not given here. Many of the other results were omitted from the sample, so actives are more common in it than they were.

The assay deals with Cystic fibrosis transmembrane conductance regulator (Homo sapiens) (UniProt P13569). Description: correctors of F508del-CFTR surface localization, primary screen, imaging, HeLa, high-content microscopy, immunofluorescence (AID 1224864).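 Further: HeLa cells stably expressing F508del-CFTR stained with 3G11 antibody against NBD1.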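 On plasma membrane CFTR intensity: mean immunofluorescence in a thin cell-margin band taken as plasma membrane.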 As to conditions: PM immunofluorescence imaging, 24 h, at 10 µM, stronger effect = higher value, relative to vehicle wells set at 100; total CFTR intensity: measured here: total cellular F508del-CFTR signal.
Cystic fibrosis transmembrane conductance regulator (Homo sapiens), sequence (P13569 whole entry, looked up, stated change not applied): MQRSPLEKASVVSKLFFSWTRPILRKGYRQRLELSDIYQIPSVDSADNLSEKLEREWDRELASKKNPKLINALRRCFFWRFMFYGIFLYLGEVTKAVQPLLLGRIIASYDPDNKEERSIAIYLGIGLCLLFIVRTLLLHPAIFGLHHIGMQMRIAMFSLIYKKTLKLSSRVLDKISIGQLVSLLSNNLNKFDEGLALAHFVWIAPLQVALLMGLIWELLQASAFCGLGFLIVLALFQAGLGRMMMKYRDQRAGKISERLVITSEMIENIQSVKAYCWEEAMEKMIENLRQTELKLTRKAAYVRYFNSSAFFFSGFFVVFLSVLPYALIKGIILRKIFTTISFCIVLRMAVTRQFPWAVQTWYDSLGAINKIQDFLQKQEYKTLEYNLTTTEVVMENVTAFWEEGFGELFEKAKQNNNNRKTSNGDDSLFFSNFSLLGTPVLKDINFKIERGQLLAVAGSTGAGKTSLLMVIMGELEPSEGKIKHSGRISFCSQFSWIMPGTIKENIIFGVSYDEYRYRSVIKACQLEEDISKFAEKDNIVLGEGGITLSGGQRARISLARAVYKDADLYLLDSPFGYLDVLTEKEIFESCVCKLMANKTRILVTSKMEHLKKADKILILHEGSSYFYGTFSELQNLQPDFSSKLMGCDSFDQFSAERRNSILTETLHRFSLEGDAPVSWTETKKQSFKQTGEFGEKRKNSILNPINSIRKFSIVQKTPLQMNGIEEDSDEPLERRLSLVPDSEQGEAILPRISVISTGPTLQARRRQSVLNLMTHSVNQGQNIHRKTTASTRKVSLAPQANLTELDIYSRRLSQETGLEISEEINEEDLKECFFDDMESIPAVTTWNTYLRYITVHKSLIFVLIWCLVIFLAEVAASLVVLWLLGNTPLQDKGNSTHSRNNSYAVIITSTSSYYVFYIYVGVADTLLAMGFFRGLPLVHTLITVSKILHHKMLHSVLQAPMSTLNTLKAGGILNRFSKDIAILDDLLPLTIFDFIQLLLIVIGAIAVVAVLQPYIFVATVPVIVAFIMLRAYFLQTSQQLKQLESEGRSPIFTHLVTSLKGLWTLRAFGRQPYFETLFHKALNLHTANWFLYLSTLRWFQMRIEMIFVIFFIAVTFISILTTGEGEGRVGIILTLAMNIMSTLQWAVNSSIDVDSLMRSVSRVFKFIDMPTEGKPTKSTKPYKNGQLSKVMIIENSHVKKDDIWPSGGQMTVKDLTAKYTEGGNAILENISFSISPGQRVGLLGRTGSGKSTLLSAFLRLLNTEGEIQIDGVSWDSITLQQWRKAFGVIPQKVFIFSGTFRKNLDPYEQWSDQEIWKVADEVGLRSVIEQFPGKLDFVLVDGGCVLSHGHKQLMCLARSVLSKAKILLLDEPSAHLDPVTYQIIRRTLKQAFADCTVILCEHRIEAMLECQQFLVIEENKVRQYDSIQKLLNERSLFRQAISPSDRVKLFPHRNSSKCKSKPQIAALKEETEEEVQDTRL
On to `CCOC(=O)C1(CCCc2ccccc2)CCN(C2CCN(C(C)=O)CC2)CC1`, for which the plasma membrane CFTR intensity was 94% (inactive) and the total CFTR intensity amounted to 101%.
For the compound `C#C[C@]1(O)CC[C@H]2[C@@H]3CCc4cc(OC)ccc4[C@H]3CC[C@@]21C`, the plasma membrane CFTR intensity is 133% (active) and the total CFTR intensity stood at 141%.
For `CCOC(=O)C1C(=O)OC2(CCOC(C)(C)C2)C1C(=O)OCC` (centres undefined), the plasma membrane CFTR intensity is 90% (inactive) and the total CFTR intensity worked out at 87%.
Regarding `CCCC1O[C@@H]2C[C@H]3[C@@H]4CCC5=CC(=O)C=C[C@]5(C)[C@H]4[C@@H](O)C[C@]3(C)[C@]2(C(=O)CO)O1` (some centres undefined), the plasma membrane CFTR intensity is 123% (active) and the total CFTR intensity turned out to be 137%.
As for `CC(C)(C)c1csc(N/N=C/c2cccnc2)n1`, the plasma membrane CFTR intensity was 93% (inactive) and the total CFTR intensity amounted to 92%.
Regarding `N/C(=N/OS(=O)(=O)c1ccc([N+](=O)[O-])cc1)c1ccncc1`, the plasma membrane CFTR intensity was 87% (inactive) and the total CFTR intensity is 85%.
The matching figures for `Cc1ccc2c(c1)c1c(n2C)C(=O)CCC1`: 76% (inactive) and 75%.
As for `COc1ccc2c3c([nH]c2c1)C1(NCC3)C(=O)Nc2ccccc21` (centres undefined), the plasma membrane CFTR intensity is 85% (inactive) and the total CFTR intensity came out at 81%.
For the compound `CCN(CC)CCOC(=O)C1(C2CCCCC2)CCCCC1`, the plasma membrane CFTR intensity was 120% (active) and the total CFTR intensity was 123%.
On the same counts, the results for `Cc1ccc(/C=N/NC(=O)C2(C)CC2(Br)Br)cc1` (centres undefined) are 82% (inactive) and 80%.
Consider `CC1(C)O[C@@H]2C[C@H]3[C@@H]4CCC5=CC(=O)C=C[C@]5(C)[C@@]4(F)[C@@H](O)C[C@]3(C)[C@]2(C(=O)CO)O1`, for which the plasma membrane CFTR intensity is 109% (inactive) and the total CFTR intensity was 114%.
As to `Cn1c(=O)c2nc3ccccc3nc2n(C)c1=O`, the plasma membrane CFTR intensity is 96% (inactive) and the total CFTR intensity came to 90%.
On to `CS(=O)(=O)Oc1ccc2c(c1)O/C(=C\C=C\c1ccccc1)C2=O`, for which the plasma membrane CFTR intensity was 92% (inactive) and the total CFTR intensity came out at 97%.
Turning to `CCOC(=O)c1oc2cc(OCC(N)=O)ccc2c(=O)c1-c1ccc(OC)c(OC)c1`, the plasma membrane CFTR intensity was 82% (inactive) and the total CFTR intensity was found to be 82%.
Take `Cc1ccc(CN2CCN(CCCc3ccccc3)CC2CCO)cc1` (centres undefined): the plasma membrane CFTR intensity was 82% (inactive) and the total CFTR intensity is 85%.
As for `O=c1[nH]c(Cc2ccccc2)nc2c1oc1ccccc12`, the plasma membrane CFTR intensity was 78% (inactive) and the total CFTR intensity was 79%.
Take `CCc1cc(=O)oc2cc(C)c(CN3CCCC(C)C3)c(O)c12` (centres undefined): the plasma membrane CFTR intensity is 88% (inactive) and the total CFTR intensity was determined as 88%.
